Measured values taken from PubChem BioAssay AID1259311 (ICCB-Longwood Screening Facility, Harvard Medical School, 2017).
Values joined by “and” are separate entries in the source; they are usually repeats but may differ in a detail not shown here. Equal values may be shown once. Screen size: about 330,000 compounds; about 1,100 (0.33%) were called active. This is one part of a sample in which actives are shown more often than they occur. A number with no mark means an inactive call. Rule as the data show it: active = inhibition above about 85%; inactive = the rest.

test: growth inhibition of S. aureus RN4220, primary screen, OD600 (AID 1259311); details: OD600, 16 h, stronger effect = higher value;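 also: plate controls were untreated cells for no effect and reference antibiotic for full effect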

In the case of `CC(NC(=O)c1nc[nH]c1C(=O)NCCCCCNC(=O)OC(C)(C)C)c1ccccc1` (centres undefined), the inhibition is reported as 8.53% and 1.7%.
In the case of `CC1(C)SC2C(NC(=O)COc3ccccc3)C(=O)N2C1C(=O)O` (centres undefined), the inhibition is reported as 99.8% (active).
In the case of `C#Cc1ccc(C2C=C(C(=O)N3CCOCC3)OC(OCC)C2CCCO)cc1` (centres undefined), the inhibition is reported as 2.8% and 5.16%.
In the case of `COc1cccc(-c2nnc(NC(=O)c3ccc(S(=O)(=O)N(CC(C)C)CC(C)C)cc3)o2)c1`, the inhibition is reported as 99.9% (active).
In the case of `C=C[C@]1(C)CC(OC(=O)CSCCN(CC)CC)[C@]2(C)C(C)CC[C@]3(CCC(=O)C32)C(C)C1O` (some centres undefined), the inhibition is reported as 101% (active).
In the case of `CC(C)CCn1c(=O)c(C(=O)NN=Cc2cccc(F)c2)c(O)c2ccccc21`, the inhibition is reported as 101% (active).
With `CCCn1c(=O)c(C(=O)NN=Cc2ccc(F)cc2)c(O)c2ccccc21` the inhibition was 101% (active).
In the case of `CC(C)(C)C1C=C(C(=O)N2CCN(Cc3ccccc3)CC2)OC(OCc2ccc(CO)cc2)C1` (centres undefined), the inhibition is reported as 8.07% and 4.07%.
For `Cn1c(SCC(=O)NN=Cc2ccc([N+](=O)[O-])s2)nnc1-c1ccccc1`, the inhibition was 94.9% (active).
In the case of `COc1cccc(C=NNc2cc(-n3nc(C)cc3-c3ccccc3)ncn2)c1O`, the inhibition is reported as 99.8% (active).
In the case of `O=C(NC(Nc1nc2ccc([N+](=O)[O-])cc2s1)(C(F)(F)F)C(F)(F)F)c1ccccc1`, the inhibition is reported as 100% (active).
In the case of `CCC(C)N1CCC2(CC1)N=c1c(c3c4c5c(C)c(O)c3c(O)c1=NC(=O)C(C)=CC=CC(C)C(O)C(C)C(O)C(C)C(OC(C)=O)C(C)C(OC)C=CO[C@@](C)(O5)C4=O)N2` (some centres undefined), the inhibition is reported as 99.7% (active).
With `Cc1cc(C)cc(C(=O)NC2C(=O)N3C(C(=O)O)=C(CSc4nnc(C)s4)CSC23)c1` (centres undefined) the inhibition was 99.5% (active).
For `Cc1nnc(SCC2=C(C(=O)O)N3C(=O)C(NC(=O)Cn4nc(C)c(Cl)c4C)C3SC2)s1` (centres undefined), the inhibition was 99.6% (active).

First: C[C@]12CCC(O)CC1CCC1C2CC[C@]2(C)C(O)CCC12 (some centres undefined)
Second: C#C[C@]1(O)CCC2C3CCC4=Cc5nc6nc7ccccc7n6cc5C[C@]4(C)C3CC[C@@]21C (some centres undefined)
The inhibition of the first is higher: 7.5% for the first, -13.8% for the second.

Compared with `Cc1ccc(NS(=O)(=O)c2cc([N+](=O)[O-])ccc2NN=Cc2sc(N3CCOCC3)nc2-c2ccccc2)c(C)c1`, `Cc1ccc(OCC(=O)NN=Cc2cc([N+](=O)[O-])ccc2N2CCCCC2)cc1` is higher in inhibition: -5% for the first, 15.8% for the second.

Going from `COC(=O)Cc1ccc(OCC(=O)NC2CCCC2)cc1` to `Cc1nnc(SCC(=O)NC2CCCC2)s1`, the inhibition falls from 2.26% to -0.203%.

Going from `Cc1cccc(OCC(=O)NC2CC(C)(C)NC(C)(C)C2)c1` to `COc1cccc(C(=O)NCC(=O)NN=Cc2c(C)[nH]c3ccccc23)c1`, the inhibition rises from -1.7% to 4.11%.

First: O=S(=O)(NN=Cc1cccc(F)c1)c1ccccc1
Second: O=S(=O)(NN=Cc1ccc(OC2CSC2)cc1)c1ccccc1
The inhibition of the first is higher: 29.9% for the first, 2.43% for the second.

Going from `CCOc1cccc(-c2c(C(=O)NN=Cc3ccc(C)o3)nnn2-c2nonc2N)c1` to `CC(=NNC(=O)c1nnn(-c2nonc2N)c1CSc1ccc(C)cc1)c1ccco1`, the inhibition falls from 4.52% to 4.06%.

First: COc1ccc(-c2nnc(NC(=O)CS(=O)(=O)c3ccc(Cl)cc3)o2)c(OC)c1
Second: O=C(Nc1nnc(-c2ccco2)o1)c1ccc(S(=O)(=O)N2CCOCC2)cc1
The inhibition of the first is higher: 3.79% for the first, 1.85% for the second.

First: CC1CN(C(C)CO)C(=O)c2cccc(NC(=O)c3ccc(-c4nccs4)cc3)c2OC1CN(C)C(=O)NC1CCCCC1 (centres undefined)
Second: COC(=O)C1=C(c2ccc(C(C)=O)cc2)CC2CCC1N2C(=O)NCc1ccc(F)cc1 (centres undefined)
The inhibition of the first is higher: 4.31% for the first, 1.41% for the second.

First: COC(=O)[C@]1(CC(C)C)NC(c2ccc(-c3ccc(F)cc3)c(OC)c2)C2C(=O)N(C)C(=O)C21 (some centres undefined)
Second: COC(=O)[C@]1(C)NC(c2ccc(-c3cccc(Cl)c3)c(OC)c2)C2C(=O)N(C)C(=O)C21 (some centres undefined)
The inhibition of the first is lower: -2.27% for the first, 4.06% for the second.

Going from `COc1ccc(C2C=CCN(C(=O)Nc3ccccc3-c3ccccc3)CC(=O)N2Cc2ccc(F)cc2)cc1` (centres undefined) to `COc1cc(C(=O)NN=Cc2cn(Cc3cccc(F)c3)c3ccccc23)ccc1O`, the inhibition falls from 4.3% to -2.54%.

First: CCCCCn1c(=O)c(C(=O)NCc2ccccc2)c(O)c2ccccc21
Second: CCCn1c(=O)c(-c2ccccc2)c(O)c2ccccc21
The inhibition of the first is lower: -1.56% for the first, 4.44% for the second.

Going from `CCCn1c(=O)c(C(=O)Nc2cc(C)ccn2)c(O)c2ccccc21` to `Cc1ccc(C=NNC(=O)CSc2nc3ccccc3c(=O)n2-c2ccccc2)s1`, the inhibition falls from 8.88% to -0.0121%.

Going from `CCOC(=O)NN=C(C)/C=C/c1ccco1` to `CCOC(=O)C=c1sc(=C(C#N)C(=O)OCC)n(-c2ccccc2)c1=O`, the inhibition falls from -0.0294% to -0.54%.

Compared with `O=C1CCC(O)CCN1CCC(Sc1ccccc1)c1ccccc1` (centres undefined), `O=C(Cn1cnc2ccccc21)NN=Cc1ccccn1` is lower in inhibition: 10.9% for the first, -0.52% for the second.

Going from `CCOC(=O)C1C2COc3ccc(Br)cc3C2N2C(=O)N(c3ccc(C(F)(F)F)cc3)C(=O)[C@@]12C` (some centres undefined) to `CCCCC1CC1C(NC(=O)c1ccco1)c1ccccc1C(F)(F)F` (centres undefined), the inhibition rises from -6.79% to 6.05%.

Compared with `O=C(CN1CCSCC1)NN=Cc1ccc(F)cc1F`, `Cc1ccc(C=NNC(=O)CSc2nc3ccccc3n2C)s1` is lower in inhibition: 6.36% for the first, 0.496% for the second.

Compared with `COc1cccc(C=NNC(=O)CSCC(=O)Nc2ccccc2)c1O`, `COc1cccc(C=NNc2ncnc3c2ncn3Cc2ccccc2)c1O` is higher in inhibition: 3.38% for the first, 9.44% for the second.

First: O=C(NOCc1ccccc1)c1cccc([N+](=O)[O-])c1
Second: N=C1C(c2nc3ccccc3s2)=C(O)CN1NC(=O)c1ccc([N+](=O)[O-])cc1
The inhibition of the first is lower: 4.41% for the first, 31.5% for the second.

Compared with `COC(=O)C1=C(c2cccc(OC)c2OC)CC2CCC1N2C(=O)NCCNC(C)=O` (centres undefined), `COc1cccc(C2=CC(=O)CC(c3ccc4c(c3)OCO4)C2)c1OC` (centres undefined) is higher in inhibition: 2.83% for the first, 4.85% for the second.

First: Cc1nnc(SCc2cc(=O)[nH]c(N3CCN(Cc4ccccc4)CC3)n2)s1
Second: Cc1nnc(SCC(=O)Nn2cnnc2)s1
The inhibition of the first is lower: 1.62% for the first, 2.92% for the second.
